Bioassay records deposited in PubChem by National Center for Advancing Translational Sciences (NCATS).
Rows were chosen to be rich in hits. Some 15% of all compounds tested hit in one or more screens of this group.
Sm TGR block – blocks Schistosoma mansoni thioredoxin glutathione reductase. Q962Y6. purified TGR, DTNB reduction, TNB absorbance 405 nm. Potency, µM (series often up to 114 µM), inactives show top-dose activity change, negative = inhibition, most hits filed as inhibitors. hit rate 3% among 360,000; note: potency is the fitted concentration of half-maximal effect; % is set by controls: 0 for no effect and ±100 for the full control effect; nearly all actives have a fitted effect of over 60% in size
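First, TGR (20 nM dispensed) and NADPH were mixed with compound. Second, a 15 min room-temperature incubation followed. Third, further NADPH and then DTNB were added to start the reaction. Finally, TNB absorbance was monitored kinetically.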
Pf growth 48h – P. falciparum growth inhibition at 48 hours (one generation); P. falciparum luciferase growth in erythrocytes, 48 h; Potency, µM (titrated, usually from 28.7 µM), for inactives: at the highest dose activity change, negative = inhibition, most hits filed as inhibitors; hit rate 5.9% among 310,000; note: potency is the fitted concentration of half-maximal effect; % is set by controls: 0 for no effect and ±100 for the full control effect
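Here the parasites carry a stable luciferase gene and grow inside erythrocytes in Albumax-based RPMI medium with compound for one erythrocytic cycle. Activity is scored as loss of luminescent signal.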
Pf growth 96h – P. falciparum growth inhibition at 96 hour, primary screen for plastid delayed-death inhibitors. hit rate 6.9% among 320,000. Potency, µM (doses to about 28.7 µM), for the others: at the top dose activity change, negative = inhibition, hits mostly inhibitors. AID 504834. P. falciparum luciferase reporter growth, 96 h; note: potency is the fitted concentration of half-maximal effect; % is set by controls: 0 for no effect and ±100 for the full control effect
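Luminescence readout: decreased luciferase signal marks inhibited growth of reporter-expressing P. falciparum in infected red cells (2% hematocrit, 0.05% parasitemia final), exposed to compound two generations (96 h, 37 C, 5% CO2).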
HCMV antiviral – inhibitors of human cytomegalovirus | hit rate 4.5% among 410,000 | AID 1259415 | activity change, negative = inhibition, % at 57.5 µM | HFF cells, HCMV-luciferase reporter, 72 h; stronger effect = lower value; in the data active = activity change below about -60%; inconclusive = no clear call, values can overlap the other calls; inactive = above about -39%; note: % is set by controls: 0 for no effect and ±100 for the full control effect
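Two compound doses tested in HFFs infected with HCMV-luciferase, MOI 1 PFU/cell, 72 h at 37C. Lysate luminescence read with OneGlo; data normalized against buffer-only and 10uM Salinomycin inhibitor controls.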
SARS PLpro yeast – SARS-CoV PLP inhibition in yeast | hit rate 0.19% among 330,000 | S. cerevisiae expressing SARS-CoV PLpro, growth rescue | Potency, µM (doses to about 32.9 µM), for inactives: top-dose activity, positive = growth rescue, actives largely listed as activators; calls by dose curve; note: potency is the fitted concentration of half-maximal effect; 0% is about no effect; nearly all actives have a fitted effect of over 55% in size
HCV inhibitor – HCV inhibition. Huh7.5.1 HCVcc-Cre infection, luciferase reporter, 44 h. Potency, µM (doses to about 41.8 µM), inactives show top-dose activity change, negative = inhibition, most hits filed as inhibitors. hit rate 3.4% among 340,000. AID 651820; note: potency is the fitted concentration of half-maximal effect; % is set by controls: 0 for no effect and ±100 for the full control effect
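After 44 h co-culture of compound, cells and HCVcc-Cre (~0.5 moi), substrate is added for 15 min at room temperature and luciferase measured over 15 sec. Cells were seeded at 1,000/well and pre-cultured 4 h.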
Active calls of the source: *; ? = inconclusive; · = no result shown; [ ] = remark or other dose. Unless noted, calls come from the whole dose curve; as a rule, active = well fitted curve in the direction sought with a large enough effect; inconclusive = small, poorly fitted or top-dose-only effect, or another doubt; inactive = no such curve, though single readings can be large; an effect the other way counts as inactive or inconclusive.

SMILES | Sm TGR block | Pf growth 48h | Pf growth 96h | HCMV antiviral | SARS PLpro yeast | HCV inhibitor
OC(c1ccccc1)(c1ccccc1)C1CCN(CCCOc2ccc(C(F)(F)F)cc2)CC1 | · | · | · | -81.0* | · | ·
CC1(C)CC(=O)C(N=Nc2ccc(C(F)(F)F)cc2[N+](=O)[O-])=C(O)C1 | 3.98µM* | ? | -20.3% | -37.3 | -4.2% | -30.9%
COC(=O)c1ccc(Cn2nc(C)c([N+](=O)[O-])c2C)o1 | 5.2% | -22.0% | 13.1µM* | 11.6 | -1.3% | 1.5%
O=C(O)CNS(=O)(=O)c1ccc(F)cc1 | 4.2% | 10.0% | ? | 74.3 | -1.3% | -0.2%
CCc1cccc(CC)c1-n1c(SCn2nnc3ccccc3c2=O)nnc1-c1cccnc1 | -10.7% | · | 4.15µM* | ? | -27.0% | -14.5%
O=C(NCc1ccco1)c1cc(-c2ccccc2)c(N2CCOCC2)s1 | 1.5% | · | ? | 4.3 | 10.5% | 8.91µM*
O=C(COC(=O)c1ccc(F)cc1F)Nc1ccc2c(c1)OCO2 | · | · | · | 6.7 | · | ·
CC(C)=CC(=O)OCC(=O)Nc1nc(C)c(Cl)cc1Cl | 25.0% | 17.0% | -12.8% | 59.4 | -4.3% | -9.8%
Cc1cccc(NC(=O)C(Cc2ccccc2)c2nn[nH]n2)c1C (stereo unspecified) | ? | ? | 8.28µM* | -27.1 | -4.5% | 17.9%
N#Cc1c(NCc2ccccc2)ccnc1NCc1cccnc1 | -1.6% | ? | -20.1% | -80.2* | 1.6% | 7.08µM*
COc1cc(-c2nnc(COC(=O)c3ccc(C)o3)o2)cc(OC)c1OC | -19.3% | 0.4% | 11.2% | 8.4 | -1.4% | -8.6%
COc1ccc(NS(=O)(=O)c2ccc(-n3nnc4ccccc43)c([N+](=O)[O-])c2)cc1 | 0.0% | · | -2.9% | -62.7* | 6.4% | 4.6%
COc1ccc(CCNCCC(c2ccccc2)c2ccccc2)cc1OC | · | · | · | 24.0 | · | ·
O=C(NC(=S)Nc1ccc(S(=O)(=O)Nc2nccs2)cc1)c1ccc(F)c(F)c1 | ? | 8.0% | 0.0% | 13.2 | 16.0% | 0.6%
O=C(C(=C1N(Cc2ccc(Cl)nc2)CCN1Cc1ccc(Cl)nc1)[N+](=O)[O-])C(Cl)Cl | -12.4% | · | -0.8% | -4.4 | 0.8% | -4.9%
C=CCn1c(SCC(=O)NCc2ccc3c(c2)OCO3)nnc1-c1cccnc1 | -1.1% | 18.7% | -12.9% | -24.9 | 1.5% | 14.9%
Cc1sc2ncnc(N3CCN(S(=O)(=O)c4ccc(C(C)(C)C)cc4)CC3)c2c1C | · | · | · | -81.8* | -3.7% | 5.62µM*
N#Cc1ccc(C23CC4(C2)[C@H](CN(CC2CCCCC2)[C@@H]4c2ccccc2)C3c2ccccc2)cc1 (stereo partly specified) | 11.1% | ? | 11.7µM* | 16.4 | -3.6% | -4.6%
CSc1ccc(NC(=O)NCCCN2CCN(c3ccccc3F)CC2)cc1 | 19.4% | ? | 45.3% | · | 2.8% | -33.5%
CSc1nc2ccccc2c(=O)n1C1CCCCC1 | -0.3% | 7.6% | 1.47µM* | ? | -0.9% | -7.6%
CSc1ccc(C(=O)C2CCCN(Cc3cc4ccccc4[nH]3)C2)cc1 (stereo unspecified) | -8.7% | ? | -18.4% | -8.6 | -1.2% | ?
O=C1CC(N2CCOCC2)C(=O)N1c1ccc(Cl)cc1 (stereo unspecified) | 22.4µM* | 7.38µM* | 0.0% | -1.5 | -5.6% | 0.2%
CCOC(=O)c1[nH]c(C)c(C(=O)O)c1C | 0.5% | · | -0.4% | · | -5.5% | ·
CC(C)c1ccc(/C=N/N2CCCCC2)cc1 | 4.6% | 76.7% | 5.6% | -70.1* | -5.6% | 8.1%
